PubChem BioAssay (NCI)
“And” between values parts separate entries of the source, which are not always exact repeats. Identical values can stand only once. Compounds without any hit were thinned out: in the full panel of roughly 83,000, 20% have a hit.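 The endpoint reported here, percent growth, reads 100 for growth as untreated, 0 for no net growth and -100 for all cells dead.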 Values without a mark were called inactive. The source made the active and inactive calls. The calls were made as follows: active = growth percent below 10; inactive = the rest.

What was measured:
Test in all cases: NCI-60 one-dose screen, 48 h (100 = growth as untreated, 0 = no growth, -100 = all killed)
T-47D breast = details: 10 µM unless noted
BT-549 breast = details: 10 µM unless noted
MDA-MB-435 melanoma = details: 10 µM unless noted
SW-620 colon = details: 10 µM unless noted
MCF7 breast = system: MCF7 breast
HCT-116 colon = details: 10 µM unless noted
HCC-2998 colon = details: 10 µM unless noted
KM12 colon = details: 10 µM unless noted

Row | SMILES | growth (T-47D breast) | growth (BT-549 breast) | growth (MDA-MB-435 melanoma) | growth (SW-620 colon) | growth (MCF7 breast; 10 µM unless noted) | growth (HCT-116 colon) | growth (HCC-2998 colon) | growth (KM12 colon) | growth (MCF7 breast; 10 µM) | growth (MCF7 breast; 100 µM)
1 | CN(C)c1ccc2cc3c(cc2c1)Oc1ccccc1N3.[Cl][Zn][Cl] | -18.9% (active) | 105% | 6.73% (active) | 11.8% | 3.32% (active) | 8.67% (active) | 103% | 79.6% | – | –
2 | O=C(O)c1cccc2cccc(-c3c4ccc(=O)c(O)c-4oc4c(O)c(O)ccc34)c12 | 98.9% | 93.8% | 100% | 97.3% | 101% | 91.2% | 96.2% | 96% | – | –
3 | CCC[CH2][Sn]1([CH2]CCC)[O]C2C(CO)OC(n3ccc(N)nc3=O)C2[O]1 (configuration not stated) | -68.8% (active) | -85.2% (active) | -75.5% (active) | -77.1% (active) | -92.2% (active) | -73.6% (active) | -19.2% (active) | 7.12% (active) | – | –
4 | CC12CCC(O)CC1=CCC1C2CCC2(C)C3=NN=CC3CC12 (configuration not stated) | 110% | 124% | 53% | 103% | 107% | 108% | 107% | 94.3% | – | –
5 | COc1cc(/C=C/c2ccnc3ccccc23)cc(OC)c1OC | 41.1% | 11.7% | -8.94% (active) | 17.4% | 16.1% | 20% | 34.6% | 12.4% | – | –
6 | COc1cc(-c2ccc(-[n+]3nc(-c4ccc([N+](=O)[O-])cc4)nn3-c3ccc([N+](=O)[O-])cc3)c(OC)c2)ccc1-[n+]1nc(-c2ccc([N+](=O)[O-])cc2)nn1-c1ccc([N+](=O)[O-])cc1 | -34.2% (active) | 26.9% | -58.4% (active) | 2.63% (active) | -65% (active) | 6.85% (active) | 29.8% | 25.4% | – | –
7 | CCCCCCCCCCCCSC(=N)N | -35.5% (active) | 63.6% | -73.2% (active) | -61.5% (active) | -30.8% (active) | -64.2% (active) | -80.5% (active) | -21.1% (active) | – | –
8 | O=C1/C(=C/c2ccccn2)CCc2ccccc21 | 84.9% | 106% | 88.5% | 85.5% | 59.4% | 90.4% | 100% | 86.9% | – | –
9 | O=C(c1ccc(O)c(Br)c1)c1ccc(O)c(Br)c1 | 106% | 100% | 118% | 109% | 117% | 101% | 105% | 99.2% | – | –
10 | CC1(C)OCC(COC(c2ccccc2)(c2ccccc2)c2ccccc2)O1 (configuration not stated) | 84.3% | 119% | 106% | 104% | 100% | 89.7% | 97.4% | 96.5% | – | –
11 | CC(C)c1ccc(Nc2n[nH]c(=S)s2)cc1 | 85.6% | 96.2% | 97.1% | 110% | 101% | 101% | 91% | – | – | –
12 | Cc1ccccc1NC(=O)Cc1csc2[n+]1C(=O)/C(=C/c1ccc([N+](=O)[O-])cc1)S2 | 84.2% | 88.9% | 97.5% | 107% | 92.7% | 84.4% | 82.2% | 98.4% | – | –
13 | OC(c1cc(-c2ccc(Cl)cc2)nc2c(Cl)cccc12)C1CCCCN1 (configuration not stated) | -82.9% (active) | 73.6% | -78.8% (active) | -86.2% (active) | -88.7% (active) | -28.8% (active) | -68.9% (active) | -89% (active) | – | –
14 | O=[n+]1c2ccccc2n([O-])c2cc(Cl)ccc21 | 46.8% | 74.7% | 100% | 53.2% | 28.2% | 28.7% | 93.5% | 79% | – | –
15 | COc1cc2c(c(OC)c1OC)-c1ccc(NCc3ccccc3)c(=O)cc1[C@@H](NC(C)=O)CC2 | 59.4% | 0.422% (active) | -54.8% (active) | 16.6% | 7.93% (active) | 9.33% (active) | 10.6% | 12.7% | – | –
16 | CCN1/C(=C/C(C)=C/c2sc3ccc4ccccc4c3[n+]2CC)Sc2ccc3ccccc3c21 | -69.8% (active) | -93.3% (active) | -97.2% (active) | -94.2% (active) | -84.5% (active) | -69.5% (active) | -76.1% (active) | -93.6% (active) | – | –
17 | O=C(NNc1ccccc1)OCc1ccccc1 | 69% | 83.1% | 34.1% | 54.3% | 104% | 66% | 75.4% | 19.8% | – | –

Row | SMILES | growth (T-47D breast) | growth (BT-549 breast) | growth (MDA-MB-435 melanoma) | growth (SW-620 colon) | growth (MCF7 breast; 10 µM unless noted) | growth (HCT-116 colon) | growth (HCC-2998 colon) | growth (KM12 colon) | growth (MCF7 breast; 10 µM) | growth (MCF7 breast; 100 µM)
18 | O=C(c1ccccc1)c1cc2ccccc2oc1=O | 85.5% | 89.8% | 109% | 113% | 108% | 99.4% | 118% | 92.3% | – | –
19 | CCOC(=O)c1cc(CC)sc1NC(=O)CC(C)=O | 34.8% | 27.3% | 68.8% | 49.7% | 15.9% | 26.5% | 69.4% | 47.1% | – | –
20 | CC1=CC(=NC(=O)CBr)C=C/C1=N\S(=O)(=O)c1ccccc1 | 12.3% | 65.6% | 43.4% | 17% | 16.3% | 22.8% | 110% | 106% | – | –
21 | O=C1C(=O)c2cccnc2-c2ncccc21 | -68.8% (active) | -11.7% (active) | -69.6% (active) | -95.6% (active) | -55.4% (active) | -100% (active) | 30.5% | -47.2% (active) | – | –
22 | CCN(CC)c1ccc(/C=C\C(=O)c2ccc(NC(C)=O)cc2)cc1 | 76.3% | 94.8% | 10.9% | 42.5% | 71.3% | 58.6% | 77.9% | 48.1% | – | –
23 | Oc1c(Cl)cc(Cl)cc1C=NCC1CCC(CN=Cc2cc(Cl)cc(Cl)c2O)CC1 (configuration not stated) | 71.4% | 90.4% | 88.8% | 116% | 78.1% | 74.9% | 107% | 93.6% | – | –
24 | CCNc1nnnn1CC | 106% | 110% | 107% | 104% | 95.7% | 102% | 110% | 110% | – | –
25 | CCCCCCCCCCCC(=O)OC(C)C(=O)NCCCC (configuration not stated) | 97.9% | 92.5% | 112% | 98.5% | 94.7% | 94.4% | 80.2% | 105% | – | –
26 | CCCCCCCCCCCCCCCCSC(=NCC)NCC | 8.09% (active) | 64.4% | -89.7% (active) | -71.7% (active) | -66.3% (active) | -94.3% (active) | -64.9% (active) | -30.7% (active) | – | –
27 | CCC(C)(O)Cc1ccc(Cl)cc1 (configuration not stated) | 94.9% | 98.5% | 101% | 99.4% | 92.8% | 97.7% | 109% | 101% | – | –
28 | N#CC1c2ccccc2C=CN1C(=O)CCCl (configuration not stated) | 52.4% | 92.1% | 94% | 55.8% | 24.8% | 84.1% | 110% | 86.4% | – | –
29 | CCC1CCCCN1C(=S)N/N=C(\C)c1ccccn1 (configuration not stated) | 4.58% (active) | 30.8% | 3.24% (active) | 9.32% (active) | 13% | 5.51% (active) | 17.9% | 4.56% (active) | – | –
30 | CC[n+]1ccc(Nc2ccc(NC(=O)c3ccc(Nc4cc[n+](CC)c5ccc([N+](=O)[O-])cc45)cc3)cc2)cc1 | 46.3% | 92.6% | 74.4% | 92.8% | 36.7% | 65.4% | 104% | 65.5% | – | –
31 | CCN(CC)CC(O)c1cc(-c2ccc(Cl)cc2)nc2cc(Cl)ccc12 (configuration not stated) | 12.9% | 81.6% | 13.1% | 31.5% | -28.4% (active) | -0.822% (active) | 26.4% | -36.6% (active) | – | –
32 | C[n+]1ccccc1C[n+]1ccccc1 | 105% | 108% | 115% | 118% | 92.3% | 107% | 110% | 103% | – | –
33 | CC(C)=CCCC(C)C1=C(O)C(=O)C(C)=CC1=O (configuration not stated) | -66.9% (active) | 24.7% | 102% | -49.5% (active) | – | -85.2% (active) | 100% | 86.8% | 66.9% | -52.3% (active) and -33.3% (active)
34 | Oc1ccc2c(c1)CCc1ccccc1-2 | 86.3% | 106% | 96.6% | 103% | 103% | 97.7% | 102% | 113% | – | –
